According to PubChem BioAssay (NCATS):
Inconclusive results are not listed. The source made the active and inactive calls. The call rests on the fitted dose curve; in most records, active means well fitted cell-killing curve with a large enough effect; inconclusive means small, poorly fitted or top-dose-only effect, or effect the other way; inactive means flat fitted curve, though single readings scatter. Where a SMILES comes first, the peptide text is derived from it. The star is where a group is joined. Cbz = O=C(OCc1ccccc1)*; CH2F = FC*

Assays:
Assay in all cases: Primary qHTS to identify gynecologic anti-cancer compounds using libraries of approved drugs and bioactive compounds (AID 1345084); further: nearly all actives have a fitted effect of over 55% in size
Conditions in all cases: Gynecologic cancer cell panel viability, ATPlite luminescence, 48 h; series mostly up to 57.5 µM
PA-1 = tested on: PA-1
In short: (§1)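 In this quantitative HTS, cell killing is estimated from loss of ATP-dependent luciferase light. Cells see five compound concentrations over a 48 h exposure.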

SKOV3 = tested on: SKOV3
In short: as §1

Tov-21-G = tested on: Tov-21-G
In short: as §1

Tov112D = tested on: Tov112D
In short: as §1
On the % scale 0 is the no-effect control and ±100 the full control effect.

CC1(C)OC(=O)C=C[C@@]2(C)C1CC(=O)[C@]1(C)C2CC[C@@]2(C)[C@H](c3ccoc3)OC(=O)[C@H]3O[C@]321 (some centres not stated)
inactive: Potency (PA-1) | Potency (SKOV3) | Potency (Tov-21-G) | Potency (Tov112D)

COC(=O)CC[C@H](NC(=O)[C@H](CC(C)C)NC(=O)OCc1ccccc1)C(=O)N[C@@H](Cc1cnc[nH]1)C(=O)N[C@@H](CC(=O)OC)C(=O)CF (Cbz-LE(OMe)HD(OMe)-CH2F)
inactive: activity change, negative = cytotoxicity (PA-1) -3.2% [at 11.6 µM] | activity change, negative = cytotoxicity (SKOV3) -4.39% [at 11.6 µM] | activity change, negative = cytotoxicity (Tov-21-G) 4.92% [at 11.6 µM] | activity change, negative = cytotoxicity (Tov112D) 6.4% [at 11.6 µM]

C[C@H]1/C=C/C=C/C=C/C=C/C=C/[C@@H](O)[C@H](C(=O)O)[C@H](O)C[C@H](O)CCC[C@H](O)C[C@H](O)C[C@H](O)[C@@H](C)C(=O)O[C@@H]1C
inactive: Potency (PA-1) | Potency (SKOV3) | Potency (Tov-21-G) | Potency (Tov112D)

CC1(C)C2CCC1(C)C(OC(=O)C(O)(CC(=O)O)CC(=O)O)C2 (configuration not stated)
inactive: Potency (PA-1) | Potency (SKOV3) | Potency (Tov-21-G) | Potency (Tov112D)

CC1(C)C(=O)CCC2(C)C1C(O)C=C1COC(=O)C12O (configuration not stated)
inactive: Potency (PA-1) | Potency (SKOV3) | Potency (Tov-21-G) | Potency (Tov112D)

O=C(O)c1cc(O[C@@H]2O[C@H](CO)[C@@H](O)[C@H](O)[C@H]2O)ccc1O
inactive: Potency (PA-1) | Potency (SKOV3) | Potency (Tov-21-G) | Potency (Tov112D)

COc1ccc(CC(=O)NCc2ccccc2-c2ccccc2C(=O)NCCc2cccnc2)cc1
inactive: Potency (PA-1) | Potency (SKOV3) | Potency (Tov-21-G) | Potency (Tov112D)

CC1=C(C(=O)OC2OC(COC3OC(CO)C(O)C(O)C3O)C(O)C(O)C2O)C(C)(C)CCC1 (configuration not stated)
inactive: Potency (PA-1) | Potency (SKOV3) | Potency (Tov-21-G) | Potency (Tov112D)
